Experimental data reported in article PMC7819943, “Rice protein-binding microarrays: a tool to detect cis-acting elements near promoter regions in rice”.
The full ranking holds about 35,000 sequences; the median of “fluorescence intensity (a.u.)” is about 10,000, and the highest 2% start at about 52,000. This excerpt belongs to a sample that is enriched for the highest values.

What follows are sequences tested against T1, OsWOX13 (Oryza sativa, UniProt Q5QMM3 1-267) (assay: protein-binding microarray (RPBM); PBS, 2% BSA, 51.3 ng/ul salmon testes DNA, 50 uM zinc acetate, 200 nM TF, 25 C, 1 h; high values mean tight binding). Conditions: protein: recombinant; tags: N-terminal polyhistidine and DsRed monomer fusion (pET32a); label: CyDye5-dUTP incorporated in the synthesized complementary strand; 3' TTTTT single-stranded linker to array surface; dsDNA, one strand shown.
T1 sequence: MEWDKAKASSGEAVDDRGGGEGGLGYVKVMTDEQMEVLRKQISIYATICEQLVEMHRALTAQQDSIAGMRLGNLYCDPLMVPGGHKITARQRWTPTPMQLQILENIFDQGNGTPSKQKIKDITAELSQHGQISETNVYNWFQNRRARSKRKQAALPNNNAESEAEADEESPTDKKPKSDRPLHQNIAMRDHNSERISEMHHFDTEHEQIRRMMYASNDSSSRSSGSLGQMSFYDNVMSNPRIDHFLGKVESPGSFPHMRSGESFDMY
Procedure, shortened: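 The binding signal is fluorescence intensity per array feature (arbitrary units). Readings came from an Axon 4000B scanner after a washed, 2% BSA-blocked, double-stranded custom Agilent array had been incubated for 1 h at 25 °C with 200 nM protein and 50 µM zinc acetate. The protein was a Ni–NTA-purified transcription factor fused N-terminally to polyhistidine and DsRed, expressed in E. coli BL21-CodonPlus.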

| Sequence | binding signal |
| --- | --- |
| ATATAGATTTACGTTGGATTTATACTGATTCTAACCAAATCGGAGTCACCTAGTGCAG | 13600 fluorescence intensity (a.u.) |
| GTTTGATTGCTTAATTAATTTCCAAATGCGCAATCATGCACGGAGTCACCTAGTGCAG | 64800 fluorescence intensity (a.u.) |
| CACATGTGATTGGGCCTCGAGCCTCAGCGTGCGTGCGCCCCGGAGTCACCTAGTGCAG | 20400 fluorescence intensity (a.u.) |
| ACAATTAACTAATAATAATTAGTGATTACTTATCTTGATTCGGAGTCACCTAGTGCAG | 45300 fluorescence intensity (a.u.) |
| CATAATTAGCGGTTGATTACTGTAGCATCACTGTAACAAACGGAGTCACCTAGTGCAG | 29600 fluorescence intensity (a.u.) |
| TAGATTGATCGGACTAACCACCCCATTTTACACCATTTGCCGGAGTCACCTAGTGCAG | 20900 fluorescence intensity (a.u.) |
| CACACTATTAATCATTTTGATTTTGGTATACTGCACTTTTCGGAGTCACCTAGTGCAG | 6110 fluorescence intensity (a.u.) |
| GCTGATTGCCATTGATTCATATTCATTGTGTGCCATCTGGCGGAGTCACCTAGTGCAG | 58800 fluorescence intensity (a.u.) |
| GTAATTGGGAGGGAATTTCTCCTTTACTTCGCCTAAACAACGGAGTCACCTAGTGCAG | 14100 fluorescence intensity (a.u.) |
| ACTAGTATTAAATTGACTATAAATGATTTGGAGTTAGTAGCGGAGTCACCTAGTGCAG | 26300 fluorescence intensity (a.u.) |
| GCTTAATTGGTTAGTGGACTAGTATATAGTAGTACTGTATCGGAGTCACCTAGTGCAG | 46500 fluorescence intensity (a.u.) |
| TCAATCAATTAATTAATTAATCGAATTGTGTTATATCTCTCGGAGTCACCTAGTGCAG | 51000 fluorescence intensity (a.u.) |
| ATTGATAATTAGTTCACCGAAGTAGTAGGGCGCGACACGCCGGAGTCACCTAGTGCAG | 15900 fluorescence intensity (a.u.) |
| AAACATTAATTTGTTTTATAATATATTATAAATGACTATACGGAGTCACCTAGTGCAG | 15500 fluorescence intensity (a.u.) |
| GAATCTATTAAGCCTAATTAATCCGTTATTATAGCAAATACGGAGTCACCTAGTGCAG | 6470 fluorescence intensity (a.u.) |
| TATAACTAAAATTATATTTGTAAGTTTAGTTGATATGACACGGAGTCACCTAGTGCAG | 6390 fluorescence intensity (a.u.) |
| CCGTGATTAGCGACATTGCTGTGTGCAACGTTTGTTCCTTCGGAGTCACCTAGTGCAG | 37600 fluorescence intensity (a.u.) |
| TTAATTGGATTGTTTTGATTCGTTGGAGAAGTTAGGAATACGGAGTCACCTAGTGCAG | 28600 fluorescence intensity (a.u.) |
| TTATACAAATTATACCTGTTAATTATTGTGATTGTTTGGTCGGAGTCACCTAGTGCAG | 36800 fluorescence intensity (a.u.) |
| AAGGAGAATTTTCTTGATTGAAATTATACATCATATTCATCGGAGTCACCTAGTGCAG | 29500 fluorescence intensity (a.u.) |
| TGACTTGATTAATTGCTTCTATGTTTGGCACCCAATTAATCGGAGTCACCTAGTGCAG | 44900 fluorescence intensity (a.u.) |
| GTGATTGGATCTGTAATTATCAATCTCTCTCTCTCTCTCTCGGAGTCACCTAGTGCAG | 64600 fluorescence intensity (a.u.) |
| CCATAATTTTGCAAAGACATCAAACCAAATAAAACCAATGCGGAGTCACCTAGTGCAG | 6680 fluorescence intensity (a.u.) |
| GTGGCTGTGATTGTGTGATTGTGTACCTGTTTGTAGTGAACGGAGTCACCTAGTGCAG | 20500 fluorescence intensity (a.u.) |
| GTTTTAAATTAATATATCTCGCGGAATATTAGAGCAAACGCGGAGTCACCTAGTGCAG | 12600 fluorescence intensity (a.u.) |
| TCTCATTGACAAGCCAACAAACGCACAGTGTGACAAGCTCCGGAGTCACCTAGTGCAG | 3600 fluorescence intensity (a.u.) |
